Screen size: about 360,000 compounds; about 2,900 (0.81%) were called active. For the sample, actives were picked, then their nearest neighbours and some compounds at random. Values without a mark were called inactive.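 Rule for the calls: active = inhibition above the mean inhibition across every tested compound plus 3 SD (cut at about 22% in these data); inactive = the rest.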

For the experiment, the target named is Perilipin-5 (Homo sapiens) + 1-acylglycerol-3-phosphate O-acyltransferase ABHD5 (Homo sapiens) (UniProt Q00G26+Q8WTS1). Put plainly: ABHD5-PLIN5 interaction inhibitors, primary screen, cell lysate, split luciferase complementation, luminescence (AID 602281).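 Note: 0% = DMSO only wells and the 100% control is not disclosed.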 As to conditions: Split G. princeps luciferase complementation, 4 h, at 4 µM, active compounds read high.
Sequence of Perilipin-5 (Homo sapiens) + 1-acylglycerol-3-phosphate O-acyltransferase ABHD5 (Homo sapiens) (Q00G26 whole entry, looked up): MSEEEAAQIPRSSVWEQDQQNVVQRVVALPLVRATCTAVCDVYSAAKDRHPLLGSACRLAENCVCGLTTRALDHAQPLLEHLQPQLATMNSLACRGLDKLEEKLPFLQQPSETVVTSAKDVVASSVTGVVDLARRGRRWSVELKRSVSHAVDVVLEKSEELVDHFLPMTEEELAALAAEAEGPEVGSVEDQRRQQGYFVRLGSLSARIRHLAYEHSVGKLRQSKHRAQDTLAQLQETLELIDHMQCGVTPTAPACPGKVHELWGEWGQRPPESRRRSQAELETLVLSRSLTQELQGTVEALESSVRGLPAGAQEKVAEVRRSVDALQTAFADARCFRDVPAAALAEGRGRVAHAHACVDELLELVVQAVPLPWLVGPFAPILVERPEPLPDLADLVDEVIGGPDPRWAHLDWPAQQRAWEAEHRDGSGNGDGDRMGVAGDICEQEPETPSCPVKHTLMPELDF
Sequence of Perilipin-5 (Homo sapiens) + 1-acylglycerol-3-phosphate O-acyltransferase ABHD5 (Homo sapiens) (Q8WTS1 whole entry, looked up): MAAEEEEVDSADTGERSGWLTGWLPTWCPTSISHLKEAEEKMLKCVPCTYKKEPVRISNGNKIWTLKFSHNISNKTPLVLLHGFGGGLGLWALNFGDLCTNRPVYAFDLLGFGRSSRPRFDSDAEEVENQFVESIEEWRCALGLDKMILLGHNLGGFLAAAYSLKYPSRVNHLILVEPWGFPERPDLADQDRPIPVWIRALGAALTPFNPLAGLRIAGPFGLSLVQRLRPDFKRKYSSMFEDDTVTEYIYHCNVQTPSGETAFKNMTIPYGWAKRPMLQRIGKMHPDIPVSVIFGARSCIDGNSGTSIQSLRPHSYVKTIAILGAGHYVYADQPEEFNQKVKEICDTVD
As to `CSc1nccc(NC(=O)c2ccc(C(C)(C)C)cc2)n1`, the inhibition was -0.98%. As to `O=C(NNC(=O)c1ccc(Cl)cc1Cl)c1cccs1`, the inhibition was 3.54%.

In the case of `CC(=O)Oc1ccc(N(C(C)=O)S(=O)(=O)c2ccc3ccccc3c2)cc1Br`, the inhibition is 6.52%.

As to `O=C(/C=C/c1ccc(Cl)cc1Cl)c1cccnc1`, the inhibition is 74.7% (active). Take `COc1ccccc1NC(=O)CC(NCCN(C)C)C(=O)O` (centres undefined): the inhibition was 0.5%.

Turning to `O=C(c1cccnc1)N(c1cc2sc(=O)oc2c2ccccc12)S(=O)(=O)c1ccccc1`, the inhibition is 55.9% (active). The result for `CCCc1cc(-c2n[nH]c(=S)n2CC)c2ccccc2n1` reads -2.69%; that for `COc1ccc(C(=O)COC(=O)CN2C(=O)C3CC=CCC3C2=O)c(OC)c1` (centres undefined), -4.32%; that for `Cc1ccc(OCC(=O)c2cc(C)n(Cc3ccco3)c2C)c([N+](=O)[O-])n1`, 4.39%.

As to `CN(C)NC(=O)c1csnc1-c1c(Cl)cccc1Cl`, the inhibition is -5.5%. For the molecule `CC[C@H](C)C(=O)N[C@H]1CCCN1C(=O)/C=C/c1ccccc1`, the inhibition was 1.82%. For the molecule `CC1(C(=O)O)CCN1C(=O)/C=C/c1ccccc1` (centres undefined), the inhibition was -1.15%. The result for `CSc1nnc(NC(=O)c2nc(S(=O)(=O)Cc3ccc(C)cc3)ncc2Cl)s1` reads 32.5% (active).

Regarding `CCN1CCN(CCNC(=O)c2ccc3c(c2)NC(=O)/C(=C\c2cccc(Cl)c2)S3)CC1`, the inhibition was 12.3%. On to `Cc1ccc(/C=C/C(=O)OCC(=O)NCc2ccc(Cl)cc2)o1`, for which the inhibition is 5.48%. Regarding `COC(=O)CCCC1=CC2=C(c3ccccc3)C(=O)C(C)(OC(=O)C3CCCC3)C(=O)C2=CN1c1ccc(OC)cc1` (centres undefined), the inhibition is 3.52%. To `Oc1c(C(c2ccco2)N2CCC3(CC2)OCCO3)sc2ncnn12` (centres undefined) belongs 12.2%. Consider `COc1ccc(CCNC(=O)CN(c2ccccc2)S(C)(=O)=O)cc1OC`, for which the inhibition is 6.8%. The result for `CCOC(=O)C(Cc1ccc(N)cc1)N1C(=O)c2ccccc2C1=O` (centres undefined) reads -1%; that for `CN1CCN(C2Cc3ccc(Cl)cc3Sc3ccc(F)cc32)CC1` (centres undefined), 10.5%. For the molecule `Cc1cc2nc(-c3ccco3)c(Cc3cccc(F)c3)n2c(C)c1Br`, the inhibition was 23.1% (active). `COc1ccc(-c2cc(C(F)(F)F)nc(S(C)(=O)=O)n2)cc1OC`: the inhibition was 26.6% (active). In the case of `CN(CC(=O)Nc1ccc(F)cc1)CC(=O)Nc1ccc(Cl)c(S(=O)(=O)N2CCOCC2)c1`, the inhibition is 5.71%. Take `O=C(C1CCCO1)N1CCN(C(=O)C23CC4CC(CC(C4)C2)C3)CC1` (centres undefined): the inhibition is 0.93%.

Values taken from PubChem BioAssay AID602281 (The Scripps Research Institute Molecular Screening Center, 2012).
